From PubChem BioAssay AID1159580 (chemical genetic matrix, 2015)
The whole screen tested about 5,500 compounds, of which about 2,000 (36%) were called active. Not shown: some 18% with an inconclusive outcome. Rule as the data show it: active = normalized growth mostly below about 0.91 (no sharp cut-off); inconclusive = no clear call, values can overlap the other calls; inactive = mostly above about 0.92. The list shows a part of the results.

Assay: chemical genetic growth profiling, strain panel (AID 1159580);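 also: tested at 20 µM; growth read once vehicle control cultures reached saturation at 30 °C; 1 = growth at the plate median or of vehicle wells; lower values mean less growth of the strain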
Conditions: S. cerevisiae deletion strains, growth OD

Measured: normalized growth

CC(C)(C)C1=CC(=O)C=C(C(C)(C)C)C1=O
inactive: locus YAL013W, strain DEP1, hits give low values 1.03 | locus YBR229C, strain ROT2, hits give low values 1.04 | locus YDL101C, strain DUN1, hits give low values 0.997 | locus YDL134C, strain PPH21, hits give low values 1.01 | locus YDR150W, strain NUM1, hits give low values 0.979 | locus YEL061C, strain CIN8, hits give low values 1 | locus YGR078C, strain PAC10, hits give low values 1.01 | locus YHR030C, strain SLT2, hits give low values 0.996 | locus YHR087W, strain rtc3, hits give low values 1 | locus YJR043C, strain POL32, hits give low values 1.02 | locus YJR075W, strain HOC1, hits give low values 1.01 | locus YLR039C, strain RIC1, hits give low values 1.03 | locus YLR058C, strain SHM2 (second series), hits give low values 1.02 | locus YLR085C, strain ARP6, hits give low values 1.05 | locus YLR262C, strain YPT6, hits give low values 1 | locus YML094W, strain GIM5, hits give low values 1.01 | locus YMR219W, strain ESC1, hits give low values 1.01 | locus YMR263W, strain SAP30, hits give low values 1.02 | locus YMR307W, strain GAS1, hits give low values 1.02 | locus YNL153C, strain GIM3, hits give low values 1.03 | locus YNL298W, strain CLA4 (second series), hits give low values 1.03 | locus YNL322C, strain KRE1, hits give low values 1 | locus YNR030W, strain Alg12, hits give low values 1.03 | locus YOL006C, strain TOP1, hits give low values 1.05 | locus YPL055C, strain LGE1, hits give low values 1.02 | locus YPL241C, strain CIN2, hits give low values 0.999 | locus YPR135W, strain CTF4, hits give low values 1.07
